The panel holds about 83,000 compounds, 20% with a hit somewhere; the sample as a whole holds those more often.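 Plates (96-well) were seeded with cells, treated with compound at one concentration, and incubated for 48 hours before percent growth was determined.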 Active and inactive are the calls of the source. How the source made its calls: active means growth percent below 10; inactive means the rest.
Test system: HCT-15 colon
Experiment: NCI-60 one-dose screen, 48 h (100 = growth as untreated, 0 = no growth, -100 = all killed)
Conditions: 10 µM unless noted

SMILES | growth
Cn1cc(-c2cc3nc(-c4cn(C)c5ncccc45)cc(N)n3n2)c2cc(Cl)ccc21 | -64.5% (active)
CC12CC[C@@H]3[C@]4(C)COC(c5c(F)cccc5F)O[C@@H]4CC[C@@]3(C)[C@@H]1CC(C1=CCOC1=O)O2 (some centres not stated) | 80.4% (inactive)
Cc1nc(Nc2ncc(C(=O)Nc3c(C)cccc3Cl)s2)cc(N2CCN(CCCNC(=O)COc3ccc(C4CCC(=O)NC4=O)cc3)CC2)n1 (configuration not stated) | 68.3% (inactive)
Cn1cc(NC(=O)c2cc(NC(=O)c3ccc(/C=C/c4ccccc4)cc3)cn2C)cc1C(=O)NCCCN1CCOCC1 | 7.6% (active)
Cc1ccccc1[C@H]1C(C(=O)c2ccc(Cl)cc2)C2(N[C@@H]1c1ccccc1)C(=O)Nc1ccc(Br)cc12 (some centres not stated) | 7.15% (active)
Brc1ccc(N/N=C/c2c[nH]c3ccc(Br)cc23)nc1 | -61.8% (active)
C=C1CCC2C3(C)COC(c4ccccc4)OC3CCC2(C)C1CC(Sc1ccccc1)C1=CCOC1=O (configuration not stated) | 5.46% (active)
Clc1cccc(N/N=C/c2c[nH]c3ccc(Br)cc23)n1 | 22.3% (inactive)
COc1c(F)ccc(C(=O)Nc2ccc3nc(NC(=O)C4CCCN(S(=O)(=O)c5cccc(C(F)(F)F)c5)C4)sc3c2)c1F (configuration not stated) | 69.1% (inactive)
O=c1oc2ccc(Br)cc2cc1C1=CSc2nc3sc4c(c3c(=O)n2N=C1)CCCC4 | 95.1% (inactive)
CC(=O)/C=C/c1cccc2c1C(=O)NC(C)(c1cc3cc(Br)ccc3oc1=O)N2 (configuration not stated) | 14.6% (inactive)
O=c1[nH]c(=O)c2c(-c3cc4ccccc4oc3=O)ccnc2[nH]1 | 81.4% (inactive)
